Assay results as given in the supplement of paper PMC8728848.
The full list was thinned out, with the strongest signals kept by preference.

Columns and labels:
Experiment in all cases: glycan array binding signal (z-score within array); higher = stronger binding
Conditions in all cases: glycan notation: IUPAC condensed, linker removed
[1] = target: Neu5Ac(a2-8)Neu5Ac(a2-3)Gal(b1-4)Glc
Summary of the method: (§1)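 The binding signal is a Z-score computed within each array. Data were drawn from 3228 arrays in the Consortium for Functional Glycomics database, restricted to those with a known protein sequence. Scores were averaged over arrays of the same protein sequence at different concentrations or buffers, and over linkers, and negative values can be taken as non-binding.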

[2] = target: Neu5Ac(a2-8)Neu5Ac(a2-3)Gal(b1-4)GlcNAc
Summary of the method: as §1

[3] = target: Neu5Ac(a2-8)Neu5Ac(a2-8)Neu5Ac(a2-8)Neu5Ac(a2-3)[GalNAc(b1-4)]Gal(b1-4)Glc
Summary of the method: as §1

[4] = target: Fuc(a1-2)Gal(b1-3)GalNAc(b1-3)Gal(a1-4)Gal(b1-4)Glc
Summary of the method: as §1

[5] = target: Fuc(a1-2)Gal(b1-4)GlcNAc(b1-2)Man
Summary of the method: as §1

[6] = target: Fuc(a1-2)Gal(b1-4)[Fuc(a1-3)]GlcNAc(b1-2)Man(a1-3)[Fuc(a1-2)Gal(b1-4)[Fuc(a1-3)]GlcNAc(b1-2)Man(a1-6)]Man(b1-4)GlcNAc(b1-4)[Fuc(a1-6)]GlcNAc
Summary of the method: as §1

[7] = target: Fuc(a1-2)Gal3S(b1-4)GlcNAc
Summary of the method: as §1

[8] = target: Fuc(a1-2)[Gal(a1-3)]Gal(b1-4)[Fuc(a1-3)]GlcNAc
Summary of the method: as §1

[9] = target: Fuc(a1-2)[GalNAc(a1-3)]Gal(b1-3)GlcNAc
Summary of the method: as §1

[10] = target: Fuc(a1-2)[GalNAc(a1-3)]Gal(b1-4)GlcNAc
Summary of the method: as §1

[11] = target: Fuc(a1-2)[GalNAc(a1-3)]Gal(b1-4)GlcNAc(b1-2)Man(a1-3)[Fuc(a1-2)[GalNAc(a1-3)]Gal(b1-4)GlcNAc(b1-2)Man(a1-6)]Man(b1-4)GlcNAc(b1-4)GlcNAc
Summary of the method: as §1

[12] = target: Fuc(a1-2)[GalNAc(a1-3)]Gal(b1-4)GlcNAc(b1-3)[Fuc(a1-2)[GalNAc(a1-3)]Gal(b1-4)GlcNAc(b1-6)]GalNAc
Summary of the method: as §1

[13] = target: Fuc(a1-2)[GalNAc(a1-3)]Gal(b1-4)GlcNAc(b1-6)GalNAc
Summary of the method: as §1

[14] = target: Fuc(a1-3)[Gal3S(b1-4)]GlcNAc6S
Summary of the method: as §1

[15] = target: Gal(a1-2)Gal
Summary of the method: as §1

[16] = target: Gal(a1-3)Gal
Summary of the method: as §1

[17] = target: Gal(a1-3)Gal(b1-3)GlcNAc(b1-3)GalNAc
Summary of the method: as §1

[18] = target: Gal(a1-3)Gal(b1-4)[Fuc(a1-3)]GlcNAc(b1-2)Man(a1-3)[Gal(a1-3)Gal(b1-4)[Fuc(a1-3)]GlcNAc(b1-2)Man(a1-6)]Man(b1-4)GlcNAc(b1-4)GlcNAc
Summary of the method: as §1

[19] = target: Gal(a1-4)GlcNAc
Summary of the method: as §1

[20] = target: Gal(b1-3)GlcNAc(b1-6)[Gal(b1-3)]GalNAc
Summary of the method: as §1

[21] = target: Gal(b1-3)[Fuc(a1-4)]GlcNAc(b1-2)Man(a1-3)[Gal(b1-3)[Fuc(a1-4)]GlcNAc(b1-2)Man(a1-6)]Man(b1-4)GlcNAc(b1-4)[Fuc(a1-6)]GlcNAc
Summary of the method: as §1

[22] = target: Gal(b1-4)GlcNAc(b1-3)Gal(b1-4)GlcNAc
Summary of the method: as §1

[23] = target: Gal(b1-4)GlcNAc(b1-3)Gal(b1-4)GlcNAc(b1-2)Man(a1-3)[Gal(b1-4)GlcNAc(b1-3)Gal(b1-4)GlcNAc(b1-2)Man(a1-6)]Man(b1-4)GlcNAc(b1-4)GlcNAc
Summary of the method: as §1

[24] = target: Gal3S(b1-4)Glc
Summary of the method: as §1

[25] = target: Gal3S(b1-4)Glc6S
Summary of the method: as §1

[26] = target: Gal6P(b1-4)GlcNAc
Summary of the method: as §1

[27] = target: Gal6S(b1-3)GlcNAc6S
Summary of the method: as §1

[28] = target: GalNAc(b1-4)GlcNAc
Summary of the method: as §1

[29] = target: GalNAc(b1-6)GalNAc
Summary of the method: as §1

[30] = target: GalNAc3S(b1-4)[Fuc(a1-3)]GlcNAc
Summary of the method: as §1

[31] = target: GalNAc6S(b1-4)GlcNAc
Summary of the method: as §1

[32] = target: GlcA(b1-3)Gal
Summary of the method: as §1

[33] = target: GlcNAc(b1-2)[GlcNAc(b1-4)]Man(a1-3)[GlcNAc(b1-4)][GlcNAc(b1-2)[GlcNAc(b1-6)]Man(a1-6)]Man(b1-4)GlcNAc(b1-4)GlcNAc
Summary of the method: as §1

| Binder | glycan array binding signal (z-score) [1] | glycan array binding signal (z-score) [2] | glycan array binding signal (z-score) [3] | glycan array binding signal (z-score) [4] | glycan array binding signal (z-score) [5] | glycan array binding signal (z-score) [6] | glycan array binding signal (z-score) [7] | glycan array binding signal (z-score) [8] | glycan array binding signal (z-score) [9] | glycan array binding signal (z-score) [10] | glycan array binding signal (z-score) [11] | glycan array binding signal (z-score) [12] | glycan array binding signal (z-score) [13] | glycan array binding signal (z-score) [14] | glycan array binding signal (z-score) [15] | glycan array binding signal (z-score) [16] | glycan array binding signal (z-score) [17] | glycan array binding signal (z-score) [18] | glycan array binding signal (z-score) [19] | glycan array binding signal (z-score) [20] | glycan array binding signal (z-score) [21] | glycan array binding signal (z-score) [22] | glycan array binding signal (z-score) [23] | glycan array binding signal (z-score) [24] | glycan array binding signal (z-score) [25] | glycan array binding signal (z-score) [26] | glycan array binding signal (z-score) [27] | glycan array binding signal (z-score) [28] | glycan array binding signal (z-score) [29] | glycan array binding signal (z-score) [30] | glycan array binding signal (z-score) [31] | glycan array binding signal (z-score) [32] | glycan array binding signal (z-score) [33] |
| --- | --- | --- | --- | --- | --- | --- | --- | --- | --- | --- | --- | --- | --- | --- | --- | --- | --- | --- | --- | --- | --- | --- | --- | --- | --- | --- | --- | --- | --- | --- | --- | --- | --- |
| Awp1 (Candida glabrata) (protein) MSLITIFAFLIKATLVLSLDILTPTTLTGDQTFNEDVSVVSSLTLNDGSQYLFNNLLQIAPSSASVTANALAAVSVFTFSLPPSSSLSNSGTLIISNSNTGPSTEQHIVITPNVMANTGTITLSLAHTNTDSSSTLIIDPVTFYNTGTINYESIGSETNDPSLTGNILSIGSSGRTLQNLGTINLNAANSYYLLGTITENSGSINVQKGFLYVNALDFIGNTINLSTTTALAFISPVSQVVRVRGVFFGNIIASVGSSGTFSYNTQTGILTVTTNGVYSYDIGCGYNPALMSGQQETLSFQGNPYDTFLVLVNQPIPSDLTCAAVSSSITPSSSVEPSSSVVPSSSVEPSSSVEPSSSVEPSSSVEPSSSVEPSSSVEPSSSVEPSSSVEPSSSVEPSSSVEPSSSVEPSSSVEPSSSVEPSSSVEPSSSVEPSSSVEPSSSVEPSSSVEPSSSVEPSSLIVPSSSVEPSSSVLPSSSVVPSSSVEPSTPPIPSSSVEPSSSVVPSSPAVPSSSVEPSTPPIPSSSVVSASVFDTSSTLPSSPSVPPSSVSPSTISTPSSSAAPSSFCPTCVSSGTPPAPSSSAIVPTSSAGGGNGGDNREPGAAGQPGAAGQPGAAGQPGAAGQPGAAGQPGAAGQPGAAGQPGAAGQPGAAGQPGAAGQPGAGFGVGSEQPTPGAGAGSGSADGNQSGTGSGTGNGQQGSGQAGSGQAGSGQEGSGQAGSGQAGSGQAGSGQAGSGQAGLDNTASGQSEGGQASAMDGDQSGRDGQSNSGSLLQPNAQQGTGSGTGSDIGADQASGESPGQIGDAQPGSGTDQSSGRHSLAAEARTSQSHSLAADARTRSTTRQTSVIAPDTAPGTASGTAPGTAPGTAVVTTFHGCGTVNHKGMINILLALALLVLL | 0.225 | -0.772 | -1.71 |  |  |  |  |  |  |  |  |  |  |  |  |  |  |  |  |  |  |  |  |  |  |  |  |  |  |  |  |  |  |
| Mnn9-2N3 (Aspergillus fumigatus) (protein) MAVARRMRRTNPITLLLAAILAIGFFIFVLSPSTTSASPVKAGSASSSSTSQQRREDNAAENPLSPPTKPFFKSQPVRHDGQQAPPPVVQYNLNQLSSTSTSAANGERILILTPMARFVPEYWDNVVKLTYPHELISIGFIIPKNKEGNAALAALEAAIAKTQSGPIDKRFASISILRQDFEPPLQSQDEKERHKISNQKARRESMSRARNSLLFTTLGPATAWVLWLDADIVETPPTLIQDLTAHDHPVLVPNCYQRYYNSEKKKMDVRPYDYNSWIDSSTAQSMAAEMGPDEILLEGYAEMPTYRTLMAHLADTANPNPKKVIELDGVGGTALMVKAEVHRDGAMFPAFPFYHLVETEGFAKMAKRLGYSVYGLPDYFVSRNFFFFFFFFFFG |  |  |  | -0.365 | -1.25 | 3.21 | 1.83 | -0.761 | -1.58 | 0.402 | 0.31 | -0.67 | 2.39 | 3.29 | 3.25 | -0.434 | -0.015 | 2.41 | 2.75 | -0.321 | -0.841 | -0.099 | 3.03 | 3.44 | 1.42 | 2.57 | 2.52 | -0.366 | -0.275 | -0.385 | -0.802 | 0.326 | -0.559 |
